Source: PubChem BioAssay
SF-1 inh: inhibitors of human SF-1, primary screen, cell-based, CHO-K1, Gal4-SF-1 LBD, luciferase luminescence; 0.55% of 65,000 active; AID 525, 2006; CHO-K1 Gal4-SF-1 LBD luciferase reporter; Steroidogenic factor 1 (Homo sapiens), Q13285; inhibition, % at 10 µM;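 active means inhibition above the mean inhibition of all tested compounds plus 3 SD, cut at about 48% in these data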
Target sequence (Q13285 whole entry, looked up, the tested form may be a part): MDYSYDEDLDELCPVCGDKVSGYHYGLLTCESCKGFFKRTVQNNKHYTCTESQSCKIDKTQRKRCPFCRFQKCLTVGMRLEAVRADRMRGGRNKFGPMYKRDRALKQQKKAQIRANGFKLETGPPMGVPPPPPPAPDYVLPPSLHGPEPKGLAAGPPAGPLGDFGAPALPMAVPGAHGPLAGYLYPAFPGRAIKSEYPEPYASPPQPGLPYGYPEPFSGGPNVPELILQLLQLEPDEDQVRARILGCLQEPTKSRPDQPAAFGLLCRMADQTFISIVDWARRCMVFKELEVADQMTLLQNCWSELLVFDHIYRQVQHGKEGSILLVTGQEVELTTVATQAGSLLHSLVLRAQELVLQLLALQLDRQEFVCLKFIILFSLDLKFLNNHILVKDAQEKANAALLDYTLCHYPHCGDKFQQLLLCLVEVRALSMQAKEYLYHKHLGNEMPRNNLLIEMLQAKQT
Each line names hits and unclear results; the compound was inactive in the other large screens. This is one part of a sample in which hits are shown more often than they occur.

CCN(CC)c1ccc2cc(NC(=O)CCC(=O)O)c(=O)oc2c1	SF-1 inh 59.3
N#CCc1ccc(NC(=O)Nc2cccc(Cl)c2)cc1	none
COc1ccc(C(=O)/C=C/Nc2cccc(C)n2)cc1OC	none
CC1CCc2nc(NC(=O)Cc3cccs3)sc2C1 (centres undefined)	none
Cc1ccc(C2NC(=O)c3ccccc3N2)s1 (centres undefined)	none
O=C(/C=C\Nc1cccc(F)c1)c1ccc2c(c1)OCO2	SF-1 inh 57.5
COc1ccc(C(=N/O)/C(=N/O)c2ccc(OC)cc2)cc1	none
CCc1ccc(-c2cn3nc(C)c(C)nc3n2)cc1	SF-1 inh 81.1
COc1cccc(OC)c1C(=O)Nc1ccc(S(=O)(=O)Nc2cc(C)nc(C)n2)cc1	none
c1ccc(-c2noc(C3CCCCC3)n2)nc1	none
O=c1nc(N2CCOCC2)ccn1Cc1ccc(Br)cc1	none
CCOc1ccc(-c2nc(CSCC(=O)NCCN3CCOCC3)c(C)o2)cc1	SF-1 inh 65.0
CCOC(=O)C1=C(Cn2cnc3ccccc32)NC(=O)NC1c1cc(C)ccc1C (centres undefined)	SF-1 inh 59
CCOc1ccc(OCc2cccc(C(=O)O)c2)cc1	SF-1 inh 94.8
Cn1cnnc1SCC(=O)N1c2ccccc2-c2c(ssc2=S)C1(C)C	none
CCOC(=O)C(C)Oc1cccc2c(=O)n(CC(=O)Nc3ccc4c(c3)OCCO4)ccc12 (centres undefined)	SF-1 inh 82
CCOc1ccc(-n2nc(C(=O)NCCOC)c3ccccc3c2=O)cc1	none
CCC(=O)Nc1nc(C)cc(SCC(=O)OC)n1	none
Cc1cccc(-n2ncc3c(N4CCOCC4)ncnc32)c1	SF-1 inh 65
CN(Cc1nc(-c2ccccn2)no1)S(=O)(=O)c1ccc(Cl)cc1	none
COc1cccc2c(=O)c(C(=O)NCc3cccs3)c[nH]c12	none
CCc1ccc(-c2nc(CSCC(=O)N3CCN(c4ncccn4)CC3)c(C)o2)cc1	SF-1 inh 50.7
COc1cc(-c2nnc3sc(-c4cccs4)nn23)cc(OC)c1OC	none
Cc1nc(N2CCN(c3ccccc3)CC2)[nH]c(=O)c1Cc1cccc2ccccc12	SF-1 inh 52
O=C(O)C1C2CCC(C2)C1C(=O)Nc1nc2ccccc2s1 (centres undefined)	none
Cc1c(C(N)=O)sc(N)c1C(=O)OC(C)C	none
CN(C)c1nc(N)nc(-c2nc3ccccc3s2)n1	none
Cc1cccc(OCCCCCNCCO)c1	none
CCOC(=O)C1CCN(c2cc(=O)n(C3CCCCC3)c(=O)[nH]2)CC1	none
CCOc1ccc(NCc2nnc(SCC(=O)Nc3cc(C)on3)n2-c2ccccc2OC)cc1	none
COCCNc1cc(C)nc2ccccc12	none
Cc1ccc(OCC(=O)N2CCCCC2)c(Br)c1	none
CC(C)COc1ccc(-c2nnc(-c3ccncc3)o2)cc1	none
COc1ccccc1-c1nnc2n1N=C(c1ccc(O)c(O)c1)CS2	SF-1 inh 67
COc1ccc2c(c1)CCc1c(C(=O)NCCN3CCOCC3)noc1-2	none
COc1ccccc1C(=O)NCc1ccc2c(c1)OCO2	none
O=C(Nc1ccc2nn(-c3ccccc3)nc2c1)c1cccs1	none
COc1cccc(C2C3=C(N=C4SCC(=O)N42)c2ccccc2CC3)c1OC (centres undefined)	none
Oc1c(CN2CCN(c3ccccn3)CC2)cc(Cl)c2cccnc12	SF-1 inh 67.1
Cc1ccc(-c2cc3nc(C)cc(NCc4ccco4)n3n2)cc1	none
CC(=O)Nc1c(C(=O)O)oc2ccc(Cl)cc12	none
CCSCCOC(=O)C1=C(C)NC(=O)NC1c1cc(OC)ccc1OC (centres undefined)	none
CN(C)S(=O)(=O)c1cccc(C(=O)C2=C3SC=C(c4ccccc4)N3CC2)c1	none
CCC1(CC)C(=O)N=C2c3ccccc3C(=O)N21	none
CCOC(=O)CNc1nc(OCC#N)nc(N2CCOCC2)n1	none
COc1ccc(C2N(c3ccc(Cl)cc3)C(=O)C3CCCN32)cc1 (centres undefined)	none
CCC(OC(=O)CCc1nc2ccccc2[nH]c1=O)C(=O)c1ccccc1 (centres undefined)	none
O=C(Nc1ccc2sccc2c1)c1ccc(Cl)s1	none
CC1CN(c2ncnc3c2cnn3-c2ccc(Cl)cc2)CC(C)O1 (centres undefined)	none
COC(=O)c1ccccc1NC(=O)CN(C)S(=O)(=O)c1ccc(OC)c(C)c1	none
c1coc(CNc2nc3sc4c(c3c3ncnn23)CCCC4)c1	none
CCOC(=O)CSc1nnc(CSc2nc(C)cc(C)n2)n1Cc1ccco1	none
c1ccc(Cn2ccnc2-c2ccco2)cc1	none
COC(=O)Sc1nnc(-c2ccc(Br)cc2)o1	none
CC1=CC(=C2C(=O)c3ccccc3C2=O)C=C(C)O1	none
CCCCOC(=O)c1[nH]c2c(c1C)C(=O)CC(c1cc(OC)c(OC)c(OC)c1)C2 (centres undefined)	SF-1 inh 54.0
COc1ccc2c(c1)[nH]c1c(=O)n(CC3CCCO3)cnc12 (centres undefined)	none
O=C(NCC1COc2ccccc2O1)c1ccccc1 (centres undefined)	none
COc1ccc(-c2nc(CSCC(=O)NCc3ccco3)c(C)o2)cc1	SF-1 inh 69.4
COc1ccc(NC2CC(=O)N(c3ccccc3)C2=O)cc1 (centres undefined)	none
O=C(O)c1cn(-c2ccccc2)nc1-c1cccnc1	none
Nc1sc2c(c1C(=O)NC1CCS(=O)(=O)C1)CCCC2 (centres undefined)	none
COc1ccc(OC)c(C(=O)Cn2nnc3ccccc3c2=O)c1	none
CCc1nc(C)c(-c2ccccc2)c(=O)[nH]1	none
COc1cc2ccccc2cc1C(=O)Nc1cccnc1	none
CC(=O)c1cccc(NC(=O)c2ccc(N(C)S(C)(=O)=O)cc2)c1	none
Cn1c(C(C#N)/C(=N\S(=O)(=O)c2cccs2)c2ccccc2)nc2ccccc21 (centres undefined)	none
CCN1C(=O)C(O)(CC(=O)c2ccc3c(c2)OCCO3)c2ccccc21 (centres undefined)	none
c1ccn2cc(CSc3nnc4ccccn34)nc2c1	none
O=C(NCCCN1CCOCC1)c1csc2c1CCCC2	SF-1 inh 74.0
CCOC(=O)N1CCN(S(=O)(=O)c2ccc(C(=O)Nc3sc4c(c3C#N)CCC4)cc2)CC1	none
CN(C)CCN1C(=O)C(=O)/C(=C(/O)c2ccccc2)C1c1ccccc1F (centres undefined)	none
O=c1cc(N2CCN(c3ccccc3)CC2)[nH]c(=O)n1C1CCCCC1	SF-1 inh 52
Cc1onc(-c2ccccc2Cl)c1-c1nc(-c2ccccn2)no1	none
Cc1cc(N2CCc3ccccc32)n2ncnc2n1	none
COc1ccc2c(c1)c1nnc(SCC(=O)N3CCCCC3C)nc1n2C (centres undefined)	none
CCOC(=O)C1=C(C)N=C2SCCC(=O)N2C1c1sccc1C (centres undefined)	none
CNc1ccccc1-n1ccc(-c2ccccc2)n1	none
Cc1cnc(NC(=O)COc2ccccc2Cl)s1	SF-1 inh 59.5
Cc1ccc(S(=O)(=O)N(CC(O)CN2CCCCC2)c2ccccc2)cc1 (centres undefined)	none
CC(=O)N1CCN(c2ccc(Oc3nc(-c4ccccc4)nc4ccccc34)cc2)CC1	none
O=C(Nc1ccc(F)cc1F)N1CCN(C/C=C/c2ccccc2)CC1	none
C1=C(C(c2nnnn2C2CCCCC2)N2CCCCC2)COc2ccccc21 (centres undefined)	none
c1ccc(-c2nc(N3CCCCCC3)c3ccccc3n2)nc1	SF-1 inh 86.4
CCOC(=O)c1oc2ccc(CNCCO)c(Cl)c2c1C	none
